Article PMC4336329 (PLoS ONE, 2015)
Out of some 310,000 compounds screened, about 14,000 (4.5%) showed an effect of 50% or more. The effect is printed as a negative number. This is one part of a sample in which strong results are shown more often than they occur.

Biological target: human ether-à-go-go-related gene (hERG) potassium channel (human, UniProt Q12809)
Assay: primary screen, population patch clamp on CHO cells stably expressing hERG; higher = less effect of the substance
Method: Briefly, Chinese hamster ovary (CHO) cells stably expressing the hERG channel were dislodged from tissue culture flasks and dispensed into PPC plates. […] During the recording, background leak currents were estimated by a 100 ms step to -80 mV from an initial holding potential of -70 mV and subtracted from the subsequent current measurement. The campaign was conducted in two phases using slight differences in recording protocol. In the first phase, the initial voltage pulse used a 100 ms step to -30 mV from a holding potential of -70 mV, a 2 s conditioning step to +25 mV, and a 2 s test step to -30 mV. During the second phase of the screen, the potential during the conditioning step was raised to +45 mV. In both phases of the campaign, a secondary voltage pulse was applied using the same parameters as the second phase initial pulse. The initial and secondary pulses were applied in the absence of compound, and upon application of 1 μM and 10 μM test concentrations. […]
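Further: peak tail current of the secondary pulse compared with the same well before compound.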

human ether-à-go-go-related gene (hERG) potassium channel, sequence (Q12809 whole entry, looked up): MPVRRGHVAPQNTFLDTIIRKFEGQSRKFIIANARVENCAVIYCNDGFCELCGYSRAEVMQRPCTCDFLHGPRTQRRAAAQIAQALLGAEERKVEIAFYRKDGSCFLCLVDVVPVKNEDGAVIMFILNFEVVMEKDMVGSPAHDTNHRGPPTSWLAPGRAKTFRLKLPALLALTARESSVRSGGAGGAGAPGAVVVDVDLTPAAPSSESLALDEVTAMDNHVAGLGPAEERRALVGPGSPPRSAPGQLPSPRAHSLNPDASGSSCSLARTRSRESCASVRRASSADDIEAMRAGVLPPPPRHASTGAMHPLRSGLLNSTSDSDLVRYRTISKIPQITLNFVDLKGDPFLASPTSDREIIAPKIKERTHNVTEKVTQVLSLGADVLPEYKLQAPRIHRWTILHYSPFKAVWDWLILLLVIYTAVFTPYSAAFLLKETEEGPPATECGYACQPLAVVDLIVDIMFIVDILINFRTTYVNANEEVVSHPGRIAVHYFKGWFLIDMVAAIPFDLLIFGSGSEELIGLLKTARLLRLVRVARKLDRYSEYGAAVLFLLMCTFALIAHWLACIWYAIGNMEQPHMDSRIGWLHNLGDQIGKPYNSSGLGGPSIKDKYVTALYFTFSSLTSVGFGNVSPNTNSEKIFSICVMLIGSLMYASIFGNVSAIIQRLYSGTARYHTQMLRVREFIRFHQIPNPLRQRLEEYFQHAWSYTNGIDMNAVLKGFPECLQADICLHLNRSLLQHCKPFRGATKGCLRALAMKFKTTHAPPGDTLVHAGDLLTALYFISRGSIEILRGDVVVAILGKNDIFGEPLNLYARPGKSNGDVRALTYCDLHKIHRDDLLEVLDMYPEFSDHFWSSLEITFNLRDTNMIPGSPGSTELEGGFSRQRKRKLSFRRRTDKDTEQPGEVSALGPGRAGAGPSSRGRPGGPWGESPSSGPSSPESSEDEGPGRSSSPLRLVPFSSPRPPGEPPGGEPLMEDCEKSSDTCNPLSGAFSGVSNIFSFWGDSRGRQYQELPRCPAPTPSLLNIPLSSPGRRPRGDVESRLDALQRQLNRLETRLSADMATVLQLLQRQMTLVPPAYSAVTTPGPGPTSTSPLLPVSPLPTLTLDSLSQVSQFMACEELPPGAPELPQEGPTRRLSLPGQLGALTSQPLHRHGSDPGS

SMILES	hERG current change (%, negative = inhibition) at 10uM [%]
CC(=O)Nc1ccc(S(=O)(=O)N2CCC(C(=O)NCc3ccco3)CC2)cc1	0.324
CCOc1ccc(NC(=O)NCc2ccc3c(c2)OCO3)cc1	9.08
CCOC(=O)c1sc2nc(C)nc(NC3CCC(O)CC3)c2c1C (centres unmarked)	2.9
CCN(CCn1cccn1)Cc1ccccc1OCC(O)CN1CCc2ccccc2C1 (centres unmarked)	-51.5
O=C(O)c1cccc2c1C(=O)c1cc(Br)ccc1S2(=O)=O	20.2
CC(=O)N1CCc2cc(S(=O)(=O)NC(Cc3ccccc3)C(=O)Nc3cc(C)ccn3)ccc21 (centres unmarked)	1.38
Cc1ccc(NC(=O)Nc2ccc([N+](=O)[O-])cc2)nc1	9.85
CNCCc1c[nH]c2ccccc12	6.05
CCc1cccc(C)c1NC(=S)N(CCCN1CCN(C)CC1)Cc1cccs1	-30.9
Clc1ccc(-c2nc3ccncc3[nH]2)cc1	-17.3
CN1CCN(c2ccc(-c3ccnn3C(=O)Nc3ccccc3)cc2)CC1	-11.5
Cc1ccc(S(=O)(=O)N(C)C)cc1NC(=S)N1CCc2ccccc21	11.5
CNCC(=O)Nc1ccc(OC(F)(F)F)cc1.Cl	-3.92
Cc1cc(Cl)ccc1OCC(=O)Nc1nc(-c2cccs2)cs1	15.6
CC(=O)/C=C(\C)Nc1ccccc1O	21.3
Cc1ccc(NC(=O)N/C=C/c2ccco2)cc1C	-1.57
O=C(Nc1nnc(-c2ccccc2)o1)c1cc(-c2cccs2)nc2ccccc12	2.29
O=C1CCC(=O)N1CC(=O)N1c2ccccc2Sc2ccccc21	3.19
CCCNC(=O)c1ccc(CN2CCOCC2)cc1	8.4
Cc1cc(-c2ccccc2)nc2cc(C(=O)NCCCn3ccnc3)nn12	-22.2
COc1cc(NC(=O)c2cc3ccccc3o2)c(OC)cc1Cl	16.3
CC(C)CCN1CCN(Cc2c(F)cccc2Cl)CC1CCO (centres unmarked)	-21.6

SMILES	hERG current change (%, negative = inhibition) at 10uM [%]
COc1ccc(CNCCC(c2ccccc2)c2ccc(OC(C)C)cc2)cc1OC (centres unmarked)	-69.7
CCN(CC)S(=O)(=O)c1cccc(C(=O)Nc2cccnc2)c1	-17.7
O=C(NC1CCCC1)C(c1ccncc1)N(Cc1ccccc1)C(=O)Cc1cccs1 (centres unmarked)	-14.1
Cc1cc(Oc2ccc(C#N)cc2)nc(NCc2ccccc2)n1	2.36
O=c1cc(CSc2ccccn2)c2ccccc2[nH]1	9.52
Cc1sc2ncn(CC(=O)NCCCC(=O)N3CCN(Cc4ccc5c(c4)OCO5)CC3)c(=O)c2c1C	-6.94
Cc1ccc(C(=O)c2cc([N+](=O)[O-])ccc2N2CC(C)OC(C)C2)cc1 (centres unmarked)	-0.127
C=C1C[C@@]23CCC4[C@@](C)(CCC[C@@]4(C)C(=O)OC)C2CC[C@]1(OC(C)=O)C3 (some centres unmarked)	10.8
CCCCNC(=O)CS(=O)Cc1nc(-c2ccc(C)cc2)oc1C (centres unmarked)	-17.5
Cc1ccc(CNC(=O)c2cccnc2Cl)cc1	9.97
O=C(NCC1CCCO1)C1CCN(C2CCN(C3CCCCCC3)CC2)CC1 (centres unmarked)	28.4
C[C@@H](C(=O)Nc1ccc2ccccc2c1)[C@H]1C[C@]1(C)[C@H](NC(=O)c1cnccn1)c1ccccc1	-4.43
CCCN1CCN(CCCNC(=O)Cn2ncc3c4ccccc4n(C)c3c2=O)CC1	-56.6
O=C(CSc1nnc(C2CCCCC2)o1)Nc1ccccc1Cl	-11.5
COC(=O)C1=C(C(=O)OC)C(c2cc([N+](=O)[O-])ccc2O)c2sc(=O)[nH]c2S1 (centres unmarked)	1.28
CCCN(CCC)c1nc(-c2ccccn2)nc2ccccc12	-74.4
COc1ccc2cc(Br)ccc2c1CC(=O)NC(C)(C)C	17.3
CCCCCC(O)(CCN1CCCCC1)c1ccc(OCC)cc1.Cl (centres unmarked)	-77.1
COc1ccccc1Nc1nn2c(=O)c3ccc(C(=O)N4CCCCC4)cc3nc2s1	3.25
Cc1nc(SCCOc2ccccc2F)[nH]c(=O)c1Cc1ccccc1	46.9
O=S(=O)(NCC(c1ccccc1)N1CCNCC1)c1ccc(Cl)cc1 (centres unmarked)	-28.6
COc1cccc(OCCNS(=O)(=O)c2cccc([N+](=O)[O-])c2)c1	-8.19

SMILES	hERG current change (%, negative = inhibition) at 10uM [%]
Cc1cc(C)n(-c2ccc(NC(=O)C3CCN(Cc4ccccn4)CC3)cc2)n1	-14.5
O=C(Nc1ccccc1Cl)C1CCN(S(=O)(=O)c2cccc3nonc23)CC1	16
Cl.NC(=NC1CCCCC1)c1ccc([N+](=O)[O-])cc1	-57.2
CCOC(=O)C1=C(N)n2c(s/c(=C/c3ccco3)c2=O)=C(C(=O)OC)C1c1ccco1 (centres unmarked)	-2.57
CC(=O)Nc1nc(C(F)(F)F)cs1	7.96
O=C(CCCCn1c(=O)[nH]c2ccccc2c1=O)NCc1ccc2c(c1)OCO2	-6.99
COc1ccc(-c2coc3cc(OC)cc(O)c3c2=O)cc1	24.5
CNCc1cc2ccc(C)cc2[nH]c1=O	-33.1
CC1(C)Cc2ccccc2-c2nnc(SCc3ccc(C#N)cc3)n21	-58.9
Cc1cc2ncc(-c3cccc(Cl)c3)cn2n1	8.42
CCNC(=S)N(CCc1cccc(C)c1)Cc1cc2cc(OC)c(OC)cc2[nH]c1=O	-22.4
CN1CCN(C(=O)c2cc3ccccc3[nH]2)CC1	-3.26
COc1ccc(C2=NN(C(=O)CN3CCCCC3)C(c3ccc(C)cc3)C2)cc1 (centres unmarked)	-54.9
O=Cc1cn(CCC(=O)O)nc1-c1cccc(Br)c1	24.2
O=C(c1ccco1)c1coc2c1cc(O)c1ccccc12	13.4
Cc1nc(COc2ccc(C(=O)Nc3ccccc3N3CCOCC3)cc2)cs1	-49.1
CS(=O)(=O)c1ccc(-c2cc(Br)sc2-c2ccc(F)cc2)cc1	16.4
Clc1ccc(OCCCCN2CCCCC2)cc1.O=C(O)C(=O)O	-65.5
COc1ccc(CN2C(=O)c3ccccc3C2=O)cc1C(=O)Nc1ccccc1N1CCOCC1	-10.7
CCOC(=O)CCNC(=O)N1CCCC(CCC(=O)N(C)CCc2ccccn2)C1 (centres unmarked)	-52.3
Cn1nnnc1SCC(=O)N1CCN(c2cccc(Cl)c2)CC1	-26.8
Cc1cc(C)nc(-n2nc(C)cc2NC(=O)CN2CCC(C)CC2)n1	-65.6

SMILES	hERG current change (%, negative = inhibition) at 10uM [%]
CCCCCCn1c(CN2CCN(Cc3ccccc3)CC2)nc2c1c(=O)n(C)c(=O)n2C	-71.8
Cc1nccc2c1[nH]c1ccccc12	2.16
CCOc1ccc(/C=N/N2C(=O)C(CC(=O)Nc3ccc(F)cc3F)SC2=NC)cc1OC (centres unmarked)	3.82
Cc1ccc(CN2CCN(Cc3cccc4c3OCO4)CC2CCO)cc1 (centres unmarked)	-51.2
OC(CNCc1ccccc1F)(c1ccc(F)cc1)c1ccc(F)cc1	-26.7
O=C(O)C(=O)O.O=[N+]([O-])c1ccc(Oc2ccc(C(F)(F)F)cn2)cc1	-53.9
O=Cc1cccc(OC(=O)Nc2ccccc2)c1	6.95
COc1cc(C)c(S(=O)(=O)Nc2ccccc2F)cc1C	6.11
Cn1c(SC/C=C/c2ccccc2)nnc1-c1ccco1	-27.1
COC(=O)C1CCN(C(=O)c2cc3ccccc3oc2=O)CC1	-7.44
CCN(CC(=O)Nc1c(F)cccc1F)C(=O)c1ccc2c(c1)S(=O)(=O)N=C1CCCCCN12	9.69
CCOC(=O)CSC1=N/C(=C\c2cc(OC)c(OC)c(OC)c2)C(=O)N1C	-7.36
N/C(=N\OC(=O)c1ccccc1)c1ccn[nH]1	-1.07
CCOc1cc2[nH]c(=S)n(CCCN(CC)CC)c(=O)c2cc1OCC	-29.6
COC(=O)c1nnn(-c2ccccc2)c1N	-7.91
Cc1cc(C)c(CN2CCC(n3nccc3NC(=O)C3CCCC3)CC2)cc1C	-70.7
S=C1CCC(c2ccc(Cl)cc2)=NN1c1ccccc1	4.79
Cc1nn(CC(=O)Nc2cc(S(=O)(=O)N(C)C)ccc2Cl)c(C)c1[N+](=O)[O-]	-20.9
COc1ccc(C(=O)N/N=C\C(C)=C\c2ccccc2)cc1OC	-61.4
Cc1ccc2oc(C(=O)NCC(c3ccco3)N(C)C)c(C)c2c1 (centres unmarked)	-8.52
